Source: the supplement of paper PMC10849652
Targets with a hit are over-represented here; the source holds about 8,800 in all. About 0.5% of all pairs of compound and target were hits.

What was measured:
Assay in all cases: log2 fold change, soluble protein after heating vs DMSO (PISA); higher = thermal stabilisation; K562 lysate, 10 uM; active = over 0.2 and 3.5 SD of the protein, either way, in both replicates (recomputed)
ibrutinib = compound: C=CC(=O)N1CCC[C@@H](n2nc(-c3ccc(Oc4ccccc4)cc3)c3c(N)ncnc32)C1 [ibrutinib]
Procedure, shortened: (§1)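 To prepare the extract, K562 pellets were dounce-homogenised in PBS pH 7.4 with 1 mM MgCl2, giving crude material at 1 mg/mL protein. This was treated with 10 μM compound for 30 min, then heated in aliquots for 3 min over 48°C-58°C before pooling and addition of NP-40 to 0.5% at 4°C. Centrifugation at 21,000xg for 90 min left soluble protein in the supernatant, which TMTpro 16plex LC-MS/MS quantified with equalised channel sums. Results are log-two fold changes in thermal stability compared with solvent controls, from duplicates.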

[1] = compound: CC(=O)c1cnc2ccc(-c3cc(Cl)c(O)c(Cl)c3)nc2c1N[C@H]1CC[C@H](CN(C)C)CC1
Procedure, shortened: as §1

ralimetinib = compound: CC(C)(C)Cn1c(N)nc2ccc(-c3[nH]c(C(C)(C)C)nc3-c3ccc(F)cc3)nc21 [ralimetinib]
Procedure, shortened: as §1

[2] = compound: CC(C)(O)CC(=O)NCCn1ccc2ncnc(Nc3ccc(Oc4cccc(C(F)(F)F)c4)c(Cl)c3)c21
Procedure, shortened: as §1

[3] = compound: CC1=C(C(CC(=O)N1)C2=CC=C(C=C2)C(F)(F)F)C(=O)NC3=C(C=C4C(=C3)C=NN4)F
Procedure, shortened: as §1

[4] = compound: CC1=C(C2=C(C=C1)C(=O)C3=CC=CC=C3N2CCCN)C
Procedure, shortened: as §1

[5] = compound: CC1=C(C=C(C=C1)NC(=O)C2=CC(=CC=C2)C(C)(C)C#N)NC3=CC4=C(C=C3)N=CN(C4=O)C
Procedure, shortened: as §1

[6] = compound: CC1=C(C=C(C=C1)NC(=O)C2=CC(=CC=C2)N(C)C)NC(=O)C3=CC=C(C=C3)O
Procedure, shortened: as §1

[7] = compound: CC1=CC=C(C=C1)SC2=C3C=C(SC3=CN=C2)C(=O)N
Procedure, shortened: as §1

[8] = compound: CC(C)C1=C2N=C(C=C(N2N=C1)NCC3=CC=CC=C3)NCCCCCCN
Procedure, shortened: as §1

Measured: log2 fold change

PRG4 (UniProt Q92954)
inactive: ibrutinib 0.267 | [1] -0.002 | ralimetinib 0.037 | [2] -0.109 | [3] -0.091 | [4] -0.029 | [5] -0.027 | [6] 0.035 | [7] 0.034

NA (UniProt Q4G0T1)
inactive: ralimetinib 0.016 | [2] -0.096 | [8] -0.119 | [4] -0.061 | [5] -0.158 | [6] -0.151

PPP2R5C isoform 2 (UniProt Q13362)
inactive: ibrutinib -0.145 | ralimetinib -0.016 | [2] -0.02 | [8] 0.02 | [3] -0.012 | [4] 0 | [5] -0.155 | [6] 0.08

PPME1 (UniProt Q9Y570)
UniProt Q9Y570, sequence (Q9Y570 whole entry, looked up): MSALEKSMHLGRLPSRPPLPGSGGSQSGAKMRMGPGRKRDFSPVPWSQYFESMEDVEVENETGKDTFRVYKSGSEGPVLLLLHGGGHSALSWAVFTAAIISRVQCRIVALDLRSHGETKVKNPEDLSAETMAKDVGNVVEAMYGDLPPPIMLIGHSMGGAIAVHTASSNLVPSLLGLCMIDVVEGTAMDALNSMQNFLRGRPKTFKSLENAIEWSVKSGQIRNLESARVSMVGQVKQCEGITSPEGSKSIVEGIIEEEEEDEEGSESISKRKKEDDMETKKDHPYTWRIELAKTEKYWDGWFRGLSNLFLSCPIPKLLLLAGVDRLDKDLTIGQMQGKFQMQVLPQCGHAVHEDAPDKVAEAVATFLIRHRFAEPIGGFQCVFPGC
inactive: ibrutinib -0.038 | [1] -0.072 | [8] -0.238 | [4] -0.018 | [7] -0.077

PREP (UniProt H0Y5Y0)
inactive: [1] -0.051 | [7] 0.029

POM121C (UniProt A8CG34)
UniProt A8CG34, sequence (A8CG34 whole entry, looked up): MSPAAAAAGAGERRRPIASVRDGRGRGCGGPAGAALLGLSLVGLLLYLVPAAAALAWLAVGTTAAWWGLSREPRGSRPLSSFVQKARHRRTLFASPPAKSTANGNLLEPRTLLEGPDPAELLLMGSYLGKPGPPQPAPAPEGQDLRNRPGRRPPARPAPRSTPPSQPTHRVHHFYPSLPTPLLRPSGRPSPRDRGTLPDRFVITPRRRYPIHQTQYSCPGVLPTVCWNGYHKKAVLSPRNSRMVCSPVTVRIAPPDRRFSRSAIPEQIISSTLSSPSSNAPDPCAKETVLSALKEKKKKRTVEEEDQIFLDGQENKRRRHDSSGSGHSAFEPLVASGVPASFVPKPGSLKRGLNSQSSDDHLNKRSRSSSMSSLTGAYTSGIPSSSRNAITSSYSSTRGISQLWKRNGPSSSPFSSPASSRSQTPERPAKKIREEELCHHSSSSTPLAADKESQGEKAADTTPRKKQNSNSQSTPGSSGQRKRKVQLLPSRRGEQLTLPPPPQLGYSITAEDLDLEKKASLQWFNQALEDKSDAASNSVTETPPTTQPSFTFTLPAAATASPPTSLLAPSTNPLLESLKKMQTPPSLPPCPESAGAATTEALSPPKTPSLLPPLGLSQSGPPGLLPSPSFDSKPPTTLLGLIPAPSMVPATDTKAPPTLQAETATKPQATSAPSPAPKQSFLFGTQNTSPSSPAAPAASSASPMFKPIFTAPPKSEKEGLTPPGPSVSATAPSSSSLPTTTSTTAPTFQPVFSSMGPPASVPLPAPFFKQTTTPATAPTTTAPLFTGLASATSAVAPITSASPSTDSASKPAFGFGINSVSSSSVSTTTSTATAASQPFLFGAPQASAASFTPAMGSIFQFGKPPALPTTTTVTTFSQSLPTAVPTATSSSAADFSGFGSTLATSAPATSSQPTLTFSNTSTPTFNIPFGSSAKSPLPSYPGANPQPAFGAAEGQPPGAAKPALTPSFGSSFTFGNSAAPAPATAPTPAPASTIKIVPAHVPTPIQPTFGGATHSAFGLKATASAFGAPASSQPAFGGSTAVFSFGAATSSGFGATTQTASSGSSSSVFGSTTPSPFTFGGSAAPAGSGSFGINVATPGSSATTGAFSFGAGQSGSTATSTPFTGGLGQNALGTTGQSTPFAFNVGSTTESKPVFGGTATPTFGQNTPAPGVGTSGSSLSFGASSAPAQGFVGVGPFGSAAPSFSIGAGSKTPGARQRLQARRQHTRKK
inactive: ibrutinib -0.167 | [1] 0.008 | ralimetinib -0.127 | [2] 0.016 | [8] 0.028 | [6] -0.028 | [7] 0.034

PHF14 (UniProt O94880)
inactive: ibrutinib -0.014 | [1] 0.03 | ralimetinib -0.024 | [2] -0.055 | [4] -0.003 | [6] -0.042 | [7] -0.128
active: [3] 0.454

PCBP2 (UniProt F8W0G4)
inactive: ibrutinib -0.27 | ralimetinib -0.061 | [2] -0.282 | [8] -0.175 | [3] -0.045 | [4] -0.083 | [6] 0.049

PPP1R12B isoform 6 (UniProt O60237)
UniProt O60237, sequence (O60237 whole entry, looked up): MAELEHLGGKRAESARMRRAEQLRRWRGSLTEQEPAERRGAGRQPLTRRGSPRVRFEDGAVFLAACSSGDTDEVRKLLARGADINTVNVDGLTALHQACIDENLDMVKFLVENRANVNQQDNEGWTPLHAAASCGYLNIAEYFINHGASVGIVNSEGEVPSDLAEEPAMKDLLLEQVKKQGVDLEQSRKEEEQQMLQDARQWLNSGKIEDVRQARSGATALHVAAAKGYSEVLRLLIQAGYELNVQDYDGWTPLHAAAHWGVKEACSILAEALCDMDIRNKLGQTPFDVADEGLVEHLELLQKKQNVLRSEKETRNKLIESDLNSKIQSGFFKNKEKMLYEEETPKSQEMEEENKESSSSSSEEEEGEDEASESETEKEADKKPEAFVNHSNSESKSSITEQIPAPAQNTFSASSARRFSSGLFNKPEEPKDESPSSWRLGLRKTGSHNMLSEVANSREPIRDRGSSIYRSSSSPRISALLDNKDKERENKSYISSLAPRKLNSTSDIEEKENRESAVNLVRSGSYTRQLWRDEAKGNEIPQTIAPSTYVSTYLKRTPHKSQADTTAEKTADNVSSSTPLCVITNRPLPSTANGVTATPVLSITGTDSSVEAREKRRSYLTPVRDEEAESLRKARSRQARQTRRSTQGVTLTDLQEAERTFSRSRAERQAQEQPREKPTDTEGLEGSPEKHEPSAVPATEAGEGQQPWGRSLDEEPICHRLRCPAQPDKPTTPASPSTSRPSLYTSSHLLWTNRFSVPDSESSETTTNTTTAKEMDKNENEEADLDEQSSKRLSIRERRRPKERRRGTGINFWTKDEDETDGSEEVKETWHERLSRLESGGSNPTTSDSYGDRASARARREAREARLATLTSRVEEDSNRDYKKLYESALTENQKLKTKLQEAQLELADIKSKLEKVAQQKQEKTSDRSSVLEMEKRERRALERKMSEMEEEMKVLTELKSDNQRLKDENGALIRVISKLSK
inactive: ibrutinib 0.019 | [1] -0.112 | ralimetinib 0.01 | [2] -0.251 | [8] 0.095 | [4] 0.106 | [5] 0.142 | [6] -0.012 | [7] -0.194

PRRG1 (UniProt O14668)
inactive: ralimetinib 0.081 | [2] 0.072 | [6] -0.033

PICALM (UniProt H0YCY1)
inactive: [8] -0.155

PIAS2 (UniProt O75928)
inactive: ralimetinib 0.019 | [2] 0.006 | [8] -0.017 | [3] 0.039 | [4] 0.052 | [5] -0.001 | [6] -0.002

PNPLA4 (UniProt P41247)
UniProt P41247, sequence (P41247 whole entry, looked up): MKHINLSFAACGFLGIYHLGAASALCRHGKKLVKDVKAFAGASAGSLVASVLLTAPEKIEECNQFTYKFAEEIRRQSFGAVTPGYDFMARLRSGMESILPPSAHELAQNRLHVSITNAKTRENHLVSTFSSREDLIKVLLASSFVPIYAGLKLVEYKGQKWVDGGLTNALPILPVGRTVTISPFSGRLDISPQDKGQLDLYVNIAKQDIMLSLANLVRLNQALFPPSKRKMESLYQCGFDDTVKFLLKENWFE
inactive: ralimetinib 0.14 | [2] -0.099 | [4] -0.116 | [5] -0.052 | [6] 0.046

PIK3CG (UniProt P48736)
inactive: ibrutinib -0.017 | ralimetinib 0.02 | [2] -0.047 | [8] -0.027 | [3] -0.054 | [4] -0.071 | [5] -0.025 | [6] 0.01

PPIC (UniProt P45877)
inactive: ibrutinib 0.278 | ralimetinib -0.17 | [2] 0.057 | [8] -0.021 | [3] -0.139 | [4] 0.138 | [5] 0.102 | [6] 0.05

PFN3 (UniProt P60673)
UniProt P60673, sequence (P60673 whole entry, looked up): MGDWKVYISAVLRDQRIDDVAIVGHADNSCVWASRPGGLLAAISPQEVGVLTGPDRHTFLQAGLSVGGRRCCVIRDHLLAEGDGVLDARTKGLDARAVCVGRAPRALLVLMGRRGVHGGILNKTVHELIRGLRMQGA
inactive: [1] 0.042 | [3] -0.02 | [5] -0.03 | [7] -0.02

PYGO2 (UniProt Q9BRQ0)
UniProt Q9BRQ0, sequence (Q9BRQ0 whole entry, looked up): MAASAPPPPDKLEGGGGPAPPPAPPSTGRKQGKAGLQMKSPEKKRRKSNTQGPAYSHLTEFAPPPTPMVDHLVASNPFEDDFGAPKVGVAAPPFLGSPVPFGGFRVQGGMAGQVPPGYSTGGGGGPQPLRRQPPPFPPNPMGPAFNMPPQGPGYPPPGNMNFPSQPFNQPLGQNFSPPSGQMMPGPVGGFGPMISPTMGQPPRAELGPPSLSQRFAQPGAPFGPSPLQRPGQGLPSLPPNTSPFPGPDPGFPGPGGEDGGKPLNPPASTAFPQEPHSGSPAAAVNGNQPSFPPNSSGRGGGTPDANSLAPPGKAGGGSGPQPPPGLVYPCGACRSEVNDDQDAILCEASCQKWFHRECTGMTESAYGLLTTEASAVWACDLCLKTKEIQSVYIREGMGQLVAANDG
inactive: ibrutinib 0.064 | ralimetinib 0.151 | [2] -0.122 | [8] -0.001 | [3] 0.005 | [4] 0.044 | [5] 0.011 | [6] -0.061

PCBP2 (UniProt F8VRH0)
inactive: [1] -0.014 | ralimetinib 0.087 | [2] -0.033 | [8] 0.051 | [3] 0.129 | [5] 0.017 | [6] 0.012 | [7] 0.027

PTK2 isoform 2 (UniProt Q05397)
UniProt Q05397, sequence (Q05397 whole entry, looked up): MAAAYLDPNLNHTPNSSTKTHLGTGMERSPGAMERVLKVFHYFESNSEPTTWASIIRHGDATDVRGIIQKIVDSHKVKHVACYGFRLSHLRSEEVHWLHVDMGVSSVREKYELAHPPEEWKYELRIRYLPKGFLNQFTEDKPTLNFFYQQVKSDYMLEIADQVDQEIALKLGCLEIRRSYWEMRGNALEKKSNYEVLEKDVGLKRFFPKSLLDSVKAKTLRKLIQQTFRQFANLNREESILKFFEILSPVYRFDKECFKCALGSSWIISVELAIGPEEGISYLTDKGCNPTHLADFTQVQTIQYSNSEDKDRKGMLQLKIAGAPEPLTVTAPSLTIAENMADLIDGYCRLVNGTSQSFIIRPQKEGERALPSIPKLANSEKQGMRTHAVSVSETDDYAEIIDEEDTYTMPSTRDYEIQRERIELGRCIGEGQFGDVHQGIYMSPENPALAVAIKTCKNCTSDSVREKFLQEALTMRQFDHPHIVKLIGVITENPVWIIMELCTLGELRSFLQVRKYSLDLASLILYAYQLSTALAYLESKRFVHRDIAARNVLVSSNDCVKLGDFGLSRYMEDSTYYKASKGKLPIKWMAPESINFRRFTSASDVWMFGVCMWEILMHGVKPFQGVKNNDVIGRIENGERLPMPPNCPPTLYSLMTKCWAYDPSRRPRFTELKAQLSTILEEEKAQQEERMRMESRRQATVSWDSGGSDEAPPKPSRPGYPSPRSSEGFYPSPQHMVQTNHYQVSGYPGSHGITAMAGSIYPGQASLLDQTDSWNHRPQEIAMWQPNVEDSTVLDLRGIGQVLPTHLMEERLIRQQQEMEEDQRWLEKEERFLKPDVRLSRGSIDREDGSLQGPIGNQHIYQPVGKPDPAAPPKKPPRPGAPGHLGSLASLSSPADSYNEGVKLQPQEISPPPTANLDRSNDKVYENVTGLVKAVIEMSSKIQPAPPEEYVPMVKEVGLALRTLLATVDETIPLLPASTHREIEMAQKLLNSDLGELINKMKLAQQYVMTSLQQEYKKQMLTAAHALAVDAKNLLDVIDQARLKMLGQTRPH
inactive: ibrutinib 0.173 | [1] -0.047 | [8] -0.002 | [4] -0.138 | [7] -0.053

PPP2R5B (UniProt Q15173)
UniProt Q15173, sequence (Q15173 whole entry, looked up): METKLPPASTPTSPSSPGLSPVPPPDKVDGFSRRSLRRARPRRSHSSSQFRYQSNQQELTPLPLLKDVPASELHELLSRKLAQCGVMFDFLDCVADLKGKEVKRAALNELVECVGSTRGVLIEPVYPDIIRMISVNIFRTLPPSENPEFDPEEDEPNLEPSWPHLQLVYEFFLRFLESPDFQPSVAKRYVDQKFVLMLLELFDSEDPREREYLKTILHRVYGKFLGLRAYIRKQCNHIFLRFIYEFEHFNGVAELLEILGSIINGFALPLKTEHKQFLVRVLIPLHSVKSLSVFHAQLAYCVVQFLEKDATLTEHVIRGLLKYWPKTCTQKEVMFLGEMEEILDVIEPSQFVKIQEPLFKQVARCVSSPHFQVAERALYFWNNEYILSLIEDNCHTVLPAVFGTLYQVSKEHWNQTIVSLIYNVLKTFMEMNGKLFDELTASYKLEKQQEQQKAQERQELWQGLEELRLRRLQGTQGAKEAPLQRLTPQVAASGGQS
inactive: ibrutinib 0.042 | [1] 0.033 | ralimetinib 0 | [2] -0.046 | [8] -0.055 | [4] 0.009 | [5] 0.026 | [6] 0.08 | [7] -0.053

PHOSPHO2 (UniProt C9JD35)
inactive: [5] 0.09

PPT2, A0A140T9Y1
inactive: [3] -0.142

PMS1 (UniProt P54277)
inactive: ibrutinib 0 | ralimetinib -0.015 | [2] -0.021 | [8] 0.025 | [3] -0.052 | [4] 0.022 | [5] -0.02 | [6] 0.009

PFN1 (UniProt I3L3D5)
inactive: ibrutinib -0.045 | [1] -0.053 | ralimetinib 0.045 | [2] -0.033 | [3] -0.013 | [6] 0 | [7] 0.031
